# Laboratory results reported in PubChem BioAssay AID651820 (National Center for Advancing Translational Sciences (NCATS), 2012).
# In all, about 340,000 compounds went through this assay and about 12,000 (3.5%) were called active. Not shown: some 18% with an inconclusive outcome. This is one part of a sample in which actives are shown more often than they occur. Unmarked numbers belong to inactive results. Calls follow the shape of the dose curve; as a rule, active = well fitted inhibition curve with a large enough effect; inconclusive = small, poorly fitted or top-dose-only effect, or another doubt; inactive = no such curve, though single readings can be large or run the other way.
# Experiment: qHTS Assay for Inhibitors of Hepatitis C Virus (HCV)
# Conditions: Huh7.5.1 HCVcc-Cre infection, luciferase reporter, 44 h; series mostly up to 41.8 µM; activity change, negative = inhibition: at the top concentration
# Method in brief: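 Cells seeded at 1,000/well and cultured 4 h, then compounds added followed by HCVcc-Cre virus (~0.5 moi). After 44 h further culture, luciferase substrate was added, plates held 15 min at room temperature, and luminescence read for 15 sec.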
# % is scaled to controls: 0 for no effect and ±100 for the full control effect; potency is read from the fitted curve at half-maximal effect.
Compound,"activity change, negative = inhibition",Potency
CCC(C)N(C(=O)Cn1nc(C)c([N+](=O)[O-])c1C)C1CCS(=O)(=O)C1 (configuration not stated),35.7%,–
CC(C)c1cc(C(=O)N/N=C/C(Br)=C/c2ccccc2)n[nH]1,–,22.4 µM (active)
Cc1cc(C)nc(SCC(=O)c2ccc(Cl)cc2)n1,–,2.82 µM (active)
Nc1nc(-c2ccccc2)cc(-c2ccccc2)n1,–,10 µM (active)
Cn1c(N)c(C(=O)COC(=O)c2cccc(S(=O)(=O)N3CCOCC3)c2)c(=O)n(C)c1=O,0.421%,–
COC(C[C@@H]1O[C@@H]1C(=O)[C@H](C)OCc1ccccc1)OC,18.8%,–
COc1ccc(-c2nn(C)c(=O)c3ccccc23)cc1NC(=O)COc1ccccc1,–,10 µM (active)
CC(=O)N(C)c1ccc(NC(=O)Nc2cccc3ccccc23)cc1,–,12.6 µM (active)
Cc1cc2nnc(SCC(=O)N3CCN(c4ccccc4)CC3)n2c(N)n1,8%,–
NC(=O)c1ccc(NC(=O)COC(=O)c2ccc([N+](=O)[O-])cc2)cc1,11.3%,–
COc1ccc(CCNc2nc3ccc(C)cc3n3cnnc23)cc1OC,-4.98%,–
Cc1cc(NC(=O)CSc2nnnn2-c2ccc(F)cc2)no1,16.5%,–
Cc1c(CN2CC[C@@H](N3CCN(c4ccccn4)CC3)[C@H](O)C2)[nH]c2ccc(F)cc12,-28.5%,–
COc1ccc(CCNC(=O)C(=O)NCC2OCCN2S(=O)(=O)c2cccs2)cc1OC (configuration not stated),-16.4%,–
COc1cccc(-c2nc3cc(C)ccc3o2)c1,15.5%,–
COc1ccc(NC(=O)C2=NNC(=O)CC2)cc1S(=O)(=O)N1CCCCC1,10.7%,–
O=C(CSc1ccccc1)Nc1cccc(S(=O)(=O)N2CCOCC2)c1,-12.6%,–
CCOC(=O)CCC(NC(=O)c1ccc(CNc2nc3cc(C(F)(F)F)ccc3nc2C(=O)OCC)cc1)C(=O)OCC (configuration not stated),-22.8%,–
CCN(CC)S(=O)(=O)c1ccc(N(C)Cc2cccc(OC)c2OC)nc1,–,3.98 µM (active)
COc1cc(OC)c(C(=O)NNC(=O)c2ccccc2-n2cccc2)cc1OC,-22%,–
Cc1csc(=O)n1CC(=O)OCC(=O)N(CC(C)C)c1c(N)n(Cc2ccccc2)c(=O)[nH]c1=O,0.0195%,–
CCOC(=O)c1cc(Sc2ccccc2N)cc(C(=O)OCC)n1,-19.6%,–
Cc1ccccc1-n1c(SCC(=O)NCc2cccs2)nnc1-c1ccncc1,-5.89%,–

Compound,"activity change, negative = inhibition",Potency
COc1cccc(C=CC(=O)C=CC=Cc2ccccc2)c1,0.583%,–
Cc1c(NC(=O)CSc2nnc(-c3cccnc3)n2N)c(=O)n(-c2ccccc2)n1C,26.7%,–
Cc1sc(NC(=O)C2=COCCO2)c(C#N)c1C,14.2%,–
Cc1ccc(NC(=O)COC(=O)CN2CCCCCC2=O)c(C)c1,4.62%,–
Cc1ccccc1-n1nnc2c(=O)oc3ccccc3c21,–,35.5 µM (active)
CCN(CC)S(=O)(=O)c1ccc(N(C)CCc2ccc(OC)c(OC)c2)nc1,-23.1%,–
CC(=O)c1c(C)[nH]c(C(=O)COc2ccc3c(C)cc(=O)oc3c2)c1C,-0.953%,–
COc1cccc(NC(=S)N(CCc2c(C)[nH]c3ccccc23)Cc2ccco2)c1,–,25.1 µM (active)
CC1CCCCC1NC(=O)COc1ccc(C#N)cc1 (configuration not stated),11.6%,–
O=C(COc1ccccc1Cl)N1N=C(c2cccs2)CC1c1ccco1 (configuration not stated),-14.1%,–
CCCOc1ccc(C2=CSC3=NCCN23)cc1Cl,–,11.2 µM (active)
N#Cc1c2c(c(-c3ccccc3)[nH]c1=O)CCCC2,-1.49%,–
Cc1nn(-c2ccccc2)nc1C(=O)OCC(=O)N1CCCCC1C (configuration not stated),-26.6%,–
COc1ccccc1C(=O)OCC(=O)Nc1cccc(S(=O)(=O)NC2=NCCCCC2)c1,2.1%,–
O=C(CSc1n[nH]c(-c2cccs2)n1)N1CCCCC1,-15%,–
Cc1ccc(OCC(=O)Nc2ccccc2C(=O)NC2CC2)cc1,-22%,–
N#CCN(C(=O)COC(=O)C1CC2CCCC(C1)C2=O)c1ccccc1 (configuration not stated),3.03%,–
CCC(=O)c1cc(F)ccc1OCC(=O)Nc1ccc2c(c1)OCCO2,-10.2%,–
CNC(=O)c1cc2c(ccc3ccccc32)oc1=N,3.09%,–
COC(=O)C1=C(C)N(Cc2ccccc2)C(=NCCCOC(C)C)N[C@H]1c1ccccc1,-16.6%,–
NC(=O)c1ccsc1NC(=O)COC(=O)COc1ccc(C=O)cc1,-1.1%,–
CC1CCCCC1NC(=O)Cn1cnc2c1c(=O)n(C)c(=O)n2C (configuration not stated),-3.41%,–
O=C(Nc1ccc(NC(=O)c2ccccc2F)cc1)c1ccccc1F,4.39%,–

Compound,"activity change, negative = inhibition",Potency
CC(=O)c1ccc(NC(=O)CSc2nc3ccccc3c(=O)n2CCCN2CCOCC2)cc1,-0.979%,–
COC(=O)c1ccc(CSc2ccc(S(=O)(=O)N3CCCCC3)cn2)cc1,-14.1%,–
Cc1ccccc1SCC(=O)OCC(=O)N1CC(=O)Nc2ccccc21,7.25%,–
CN1C(C(=O)NCc2ccco2)CC2Cn3c(nc4ccccc43)C21 (configuration not stated),10.9%,–
N#Cc1c(-c2ccccc2)c(-c2ccccc2)n[nH]c1=O,10.3%,–
CCOC(=O)c1sc(N)c(C#N)c1COC(=O)C1=COCCO1,4.34%,–
COc1cc(Nc2nc3ccc(Cl)cc3n3cnnc23)cc(OC)c1OC,0.274%,–
COc1ccc(CNC(=O)COC(=O)c2sccc2C)cc1OC,-7.13%,–
CN(C(=O)c1ccc(NC(=O)Cc2cccc(NC(=O)C3CCN(C(=O)c4ccccc4)CC3)c2)cc1)C1CC1,–,0.562 µM (active)
CCOC(=O)c1ccc(NC(=O)Cn2cnc3cc(C)c(C)cc32)cc1,–,3.55 µM (active)
COCCCn1c(SCc2cccc(OC)c2)nc2cc(OC)c(OC)cc2c1=N,–,7.08 µM (active)
COC(=O)CCCCCN1C(=O)NC(c2ccc(-c3ccccc3)cc2)C(C(=O)OCc2ccccc2)=C1C (configuration not stated),4.51% [at 8.37 µM],–
Cn1c(C(=O)NCCN2CCc3ccccc3C2)cc2c(=O)[nH]c3ccccc3c21,-20.8%,–
COc1ccccc1C(=O)Nc1ccc(C)c(S(=O)(=O)N2CCCCC2)c1,–,7.08 µM (active)
COc1ccc(C(=O)O)cc1S(=O)(=O)NC1CCN(Cc2ccccc2)CC1,19.7%,–
Cc1cccc(C)c1OCC(O)CN1CCCCC1 (configuration not stated),-1.28%,–
CC1C(=O)Nc2ccc(S(=O)(=O)N3CCN(c4ccccc4F)CC3)cc2NC1=O (configuration not stated),-29.1%,–
COc1cccc(NC(=O)CS(=O)(=O)c2cn(CC(=O)N3CCOCC3)c3ccccc23)c1,10.8%,–
CC1(C)Cc2ccccc2-c2[nH]c(=S)[nH]c(=O)c21,25.9%,–
COc1ccc(-c2nn(-c3ccccc3)cc2C(=O)Nc2nccs2)cc1OC,–,2.51 µM (active)
CN1CCN(S(=O)(=O)c2cccc(C(=O)N3CCc4ccccc43)c2)CC1,21%,–
